Reference: PubChem BioAssay (EPA / NIEHS)
Values joined by “and” are separate entries in the source; they are usually repeats but may differ in a detail not shown here. Equal entries are not always repeated. Inconclusive results are not listed. Some structures have more than one record in an assay (separate samples or runs), and their calls can disagree. Active and inactive are the calls of the source. The calls were made as follows, unless noted: active = hit-call score of the fitted dose curve at least 0.9, where 1 is the maximum; inactive = score below 0.9.

What was measured:
[1] = molecular target: Estrogen-related receptor gamma (Homo sapiens) (UniProt P62508); assay: ATG_ERRg_TRANS: Attagene TRANS-FACTORIAL HepG2 Assay for human Estrogen-Related Receptor gamma (ERRg) (AID 2282977; active = hit-call score of the fitted dose curve at least 0.9, where 1 is the maximum;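 also: hits increase reporter signal over DMSO so potencies reflect activators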); settings: HepG2 Attagene TRANS reporter, ERRg transactivation
Method in brief: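 Transient HepG2 transfectants, 24 h compound exposure, GAL4-UAS reporter mRNA by RT-PCR/6-FAM labelling/capillary electrophoresis; positive direction vs DMSO.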

[2] = molecular target: Glucocorticoid receptor (Homo sapiens) (UniProt P04150); assay: ATG_GR_TRANS: Attagene TRANS-FACTORIAL HepG2 Assay for human Glucocorticoid Receptor (GR) (AID 2282978; active = hit-call score of the fitted dose curve at least 0.9, where 1 is the maximum;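 also: activators score as hits since higher reporter transcript over DMSO is fitted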); settings: HepG2 Attagene TRANS GR reporter, mRNA transcription
Chain of Glucocorticoid receptor (Homo sapiens) (P04150 whole entry, looked up, the tested form may be a part): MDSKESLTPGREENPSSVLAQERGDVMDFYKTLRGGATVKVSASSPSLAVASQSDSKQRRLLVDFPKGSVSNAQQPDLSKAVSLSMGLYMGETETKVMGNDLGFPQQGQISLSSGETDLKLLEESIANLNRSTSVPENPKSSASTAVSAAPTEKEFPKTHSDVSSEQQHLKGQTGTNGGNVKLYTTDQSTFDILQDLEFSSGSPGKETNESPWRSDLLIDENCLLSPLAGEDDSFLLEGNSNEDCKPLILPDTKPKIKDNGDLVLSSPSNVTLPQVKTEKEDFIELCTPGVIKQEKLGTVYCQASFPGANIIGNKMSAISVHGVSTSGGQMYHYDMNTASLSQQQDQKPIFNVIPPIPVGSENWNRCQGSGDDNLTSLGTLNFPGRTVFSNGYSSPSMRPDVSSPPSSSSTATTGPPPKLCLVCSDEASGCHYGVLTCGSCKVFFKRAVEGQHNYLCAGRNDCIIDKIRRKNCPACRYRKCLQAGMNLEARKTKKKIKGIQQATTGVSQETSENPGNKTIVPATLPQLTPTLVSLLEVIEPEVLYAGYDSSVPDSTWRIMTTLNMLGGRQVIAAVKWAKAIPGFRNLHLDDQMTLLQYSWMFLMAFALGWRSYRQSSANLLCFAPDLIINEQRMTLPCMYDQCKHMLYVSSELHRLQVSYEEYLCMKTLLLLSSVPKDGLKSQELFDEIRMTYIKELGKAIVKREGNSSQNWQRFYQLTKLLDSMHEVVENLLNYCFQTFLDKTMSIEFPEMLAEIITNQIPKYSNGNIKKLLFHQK
Method in brief: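 Transient MRTU transfection of HepG2 (GAL4-UAS reporters, exogenous NR-GAL4 chimeras), 24 h dosing. Readout: reporter transcript via RT-PCR + capillary electrophoresis fluorescence. Positive direction vs DMSO baseline.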

[3] = molecular target: Bile acid receptor (Homo sapiens) (UniProt Q96RI1); assay: ATG_FXR_TRANS: Attagene TRANS-FACTORIAL HepG2 Assay for Farnesoid X Receptor (FXR) (AID 2282979; active = hit-call score of the fitted dose curve at least 0.9, where 1 is the maximum;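 also: hits raise reporter mRNA above DMSO so AC50 marks FXR activation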); settings: HepG2 Attagene TRANS FXR-GAL4 reporter transcription
Chain of Bile acid receptor (Homo sapiens) (Q96RI1 whole entry, looked up, the tested form may be a part): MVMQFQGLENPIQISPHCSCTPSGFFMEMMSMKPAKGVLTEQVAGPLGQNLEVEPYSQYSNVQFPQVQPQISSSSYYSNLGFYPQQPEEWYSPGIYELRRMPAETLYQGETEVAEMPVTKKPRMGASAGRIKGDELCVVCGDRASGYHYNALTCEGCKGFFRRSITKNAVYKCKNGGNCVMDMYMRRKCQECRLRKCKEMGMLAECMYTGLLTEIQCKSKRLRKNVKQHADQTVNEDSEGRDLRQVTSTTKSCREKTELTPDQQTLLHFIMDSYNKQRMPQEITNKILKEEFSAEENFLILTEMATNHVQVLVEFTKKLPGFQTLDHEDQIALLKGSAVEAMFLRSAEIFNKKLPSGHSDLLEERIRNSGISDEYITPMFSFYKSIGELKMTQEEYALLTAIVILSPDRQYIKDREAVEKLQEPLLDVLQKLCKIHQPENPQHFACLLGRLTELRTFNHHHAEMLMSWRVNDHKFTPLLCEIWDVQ
Method in brief: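 After 24 h chemical treatment of transfected HepG2 cells, GAL4-UAS reporter transcripts driven by an exogenous FXR-GAL4 fusion were measured by RT-PCR and capillary electrophoresis. Increases over DMSO were fitted.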

[4] = molecular target: Oxysterols receptor LXR-alpha (Homo sapiens) (UniProt Q13133); assay: ATG_LXRa_TRANS: Attagene TRANS-FACTORIAL HepG2 Assay for human Liver X Receptor alpha (LXRa) (AID 2282980; active = hit-call score of the fitted dose curve at least 0.9, where 1 is the maximum); settings: HepG2 Attagene TRANS reporter, LXRa transactivation
Chain of Oxysterols receptor LXR-alpha (Homo sapiens) (Q13133 whole entry, looked up, the tested form may be a part): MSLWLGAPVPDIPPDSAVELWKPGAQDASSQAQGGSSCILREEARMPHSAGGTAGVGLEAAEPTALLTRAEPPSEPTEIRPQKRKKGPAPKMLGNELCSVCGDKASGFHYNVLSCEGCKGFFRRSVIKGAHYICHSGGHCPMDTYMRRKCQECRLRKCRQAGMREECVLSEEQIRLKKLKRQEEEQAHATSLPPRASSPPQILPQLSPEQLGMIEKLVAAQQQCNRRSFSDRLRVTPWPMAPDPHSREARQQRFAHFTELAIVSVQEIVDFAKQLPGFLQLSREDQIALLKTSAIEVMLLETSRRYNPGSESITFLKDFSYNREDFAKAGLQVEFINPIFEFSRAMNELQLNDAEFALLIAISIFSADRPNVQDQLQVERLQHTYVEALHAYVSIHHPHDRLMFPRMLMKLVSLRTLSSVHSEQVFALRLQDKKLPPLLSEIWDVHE
Method in brief: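 In this multiplexed TRANS system, compounds act on HepG2 cells carrying GAL4-UAS reporter units and a receptor-GAL4 fusion for 24 h. Induced reporter RNA is amplified, fluorescently labelled and sized by capillary electrophoresis, with DMSO as baseline.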

[5] = molecular target: Oxysterols receptor LXR-beta (Homo sapiens) (UniProt P55055); assay: ATG_LXRb_TRANS: Attagene TRANS-FACTORIAL HepG2 Assay for human Liver X Receptor beta (LXRb) (AID 2282981; active = hit-call score of the fitted dose curve at least 0.9, where 1 is the maximum); settings: HepG2 Attagene TRANS GAL4-LXRb reporter, mRNA
Chain of Oxysterols receptor LXR-beta (Homo sapiens) (P55055 whole entry, looked up, the tested form may be a part): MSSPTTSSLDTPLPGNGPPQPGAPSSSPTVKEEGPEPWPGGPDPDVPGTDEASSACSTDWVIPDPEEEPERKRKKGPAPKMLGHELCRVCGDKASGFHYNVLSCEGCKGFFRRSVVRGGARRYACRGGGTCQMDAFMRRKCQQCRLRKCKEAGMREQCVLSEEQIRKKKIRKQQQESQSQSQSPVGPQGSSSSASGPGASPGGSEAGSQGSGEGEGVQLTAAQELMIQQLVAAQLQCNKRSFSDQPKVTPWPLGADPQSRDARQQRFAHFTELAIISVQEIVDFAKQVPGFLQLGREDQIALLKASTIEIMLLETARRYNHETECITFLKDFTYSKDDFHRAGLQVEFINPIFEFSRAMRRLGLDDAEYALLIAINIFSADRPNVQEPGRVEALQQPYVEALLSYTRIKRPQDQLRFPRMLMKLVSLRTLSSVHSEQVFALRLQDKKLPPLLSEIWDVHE
Method in brief: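 Gain-of-signal mRNA reporter endpoint, DMSO as negative control. Transiently transfected HepG2 cells carrying the NR-Gal4 chimera and GAL4-UAS reporter units were treated 24 h; transcripts quantified by RT-PCR and capillary electrophoresis fluorescence.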

[6] = ATG_M_06_TRANS: Attagene TRANS-FACTORIAL HepG2 Assay for M06 Transcription Factor (Internal Marker) (AID 2282983; active = hit-call score of the fitted dose curve at least 0.9, where 1 is the maximum); settings: HepG2 Attagene TRANS M06 internal marker reporter
Method in brief: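 Internal-marker background readout from a multiplexed TRANS reporter system in HepG2; 24 h dosing; mRNA induction quantified by RT-PCR plus capillary electrophoresis fluorescence; DMSO as negative control and baseline.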

[7] = ATG_M_32_TRANS: Attagene TRANS-FACTORIAL HepG2 Assay for M32 Transcription Factor (Internal Marker) (AID 2282984; active = hit-call score of the fitted dose curve at least 0.9, where 1 is the maximum;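 also: transcript level of a background control reporter unit measured by RT-PCR and capillary electrophoresis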); settings: HepG2 Attagene TRANS M32 internal marker reporter
Method in brief: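 Capillary electrophoresis of 6-FAM-labelled reporter fragments gives the signal; data fitted for gain over DMSO negative control. Source: HepG2 cells bearing transient multiple reporter transcription units, 24 h exposure.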

[8] = molecular target: Nuclear receptor subfamily 4 group A member 2 (Homo sapiens) (UniProt P43354); assay: ATG_NURR1_TRANS: Attagene TRANS-FACTORIAL HepG2 Assay for human Nuclear Receptor Related Protein 1 (NURR1) (AID 2282985; active = hit-call score of the fitted dose curve at least 0.9, where 1 is the maximum); settings: HepG2 Attagene TRANS reporter, mRNA readout
Chain of Nuclear receptor subfamily 4 group A member 2 (Homo sapiens) (P43354 whole entry, looked up): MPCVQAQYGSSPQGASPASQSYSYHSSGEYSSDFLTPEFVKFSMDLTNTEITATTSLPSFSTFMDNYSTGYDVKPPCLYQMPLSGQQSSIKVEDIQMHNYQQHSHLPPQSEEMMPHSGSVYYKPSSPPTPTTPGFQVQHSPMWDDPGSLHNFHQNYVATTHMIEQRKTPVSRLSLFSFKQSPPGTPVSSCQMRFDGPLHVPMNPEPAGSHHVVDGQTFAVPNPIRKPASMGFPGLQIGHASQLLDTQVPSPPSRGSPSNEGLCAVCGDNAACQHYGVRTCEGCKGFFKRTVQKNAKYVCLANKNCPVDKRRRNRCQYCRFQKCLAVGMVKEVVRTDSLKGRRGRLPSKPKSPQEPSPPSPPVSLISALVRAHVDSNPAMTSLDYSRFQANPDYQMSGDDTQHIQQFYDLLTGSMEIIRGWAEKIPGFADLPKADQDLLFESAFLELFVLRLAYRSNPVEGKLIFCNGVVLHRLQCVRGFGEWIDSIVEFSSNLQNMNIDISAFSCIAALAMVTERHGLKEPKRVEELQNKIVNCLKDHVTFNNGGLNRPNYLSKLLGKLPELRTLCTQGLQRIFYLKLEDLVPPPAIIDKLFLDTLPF
Method in brief: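 HepG2 / transient MRTU transfection / 24 h compound exposure / RT-PCR + CE fluorescence of reporter mRNA / gain-of-signal vs DMSO.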

[9] = molecular target: Transcriptional activator Myb (Homo sapiens) (UniProt P10242); assay: ATG_Myb_CIS: Attagene CIS-FACTORIAL HepG2 Assay for human Myeloblastosis (Myb) Proto-Oncogene Transcription Factor (AID 2282986); settings: HepG2 Attagene CIS-FACTORIAL Myb reporter transcription; actives raise or lower the signal
Chain of Transcriptional activator Myb (Homo sapiens) (P10242 whole entry, looked up): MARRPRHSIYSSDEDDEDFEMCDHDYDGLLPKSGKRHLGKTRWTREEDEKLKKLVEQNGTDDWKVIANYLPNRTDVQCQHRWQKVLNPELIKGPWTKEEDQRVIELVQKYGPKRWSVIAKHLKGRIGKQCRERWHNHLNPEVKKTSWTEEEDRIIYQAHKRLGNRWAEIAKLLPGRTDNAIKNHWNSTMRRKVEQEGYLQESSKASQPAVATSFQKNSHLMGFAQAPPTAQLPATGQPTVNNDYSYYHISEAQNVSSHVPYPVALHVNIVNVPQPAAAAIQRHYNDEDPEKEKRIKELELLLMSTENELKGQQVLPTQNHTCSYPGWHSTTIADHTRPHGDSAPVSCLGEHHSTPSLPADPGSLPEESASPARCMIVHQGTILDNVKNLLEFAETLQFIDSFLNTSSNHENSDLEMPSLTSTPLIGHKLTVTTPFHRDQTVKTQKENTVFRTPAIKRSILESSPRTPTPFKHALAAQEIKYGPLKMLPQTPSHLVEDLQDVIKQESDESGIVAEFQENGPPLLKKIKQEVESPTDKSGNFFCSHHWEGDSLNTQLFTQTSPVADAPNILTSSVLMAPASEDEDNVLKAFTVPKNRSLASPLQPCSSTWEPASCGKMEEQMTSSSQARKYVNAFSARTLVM
Method in brief: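 HepG2, transient MRTU transfection (cis-element promoters, endogenous TF activity), 24 h compound exposure. Readout: reporter mRNA via RT-PCR, 6-FAM labeling, HpaI digest, capillary electrophoresis. Gain/loss fit vs DMSO.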

[10] = molecular target: Nuclear respiratory factor 1 (Homo sapiens) (UniProt Q16656); assay: ATG_NRF1_CIS: Attagene CIS-FACTORIAL HepG2 Assay for human Nuclear Respiratory Factor 1 (NRF1) Orphan Gene (AID 2282987); settings: HepG2 NRF1 cis-element reporter, Attagene multiplex; actives raise or lower the signal
Chain of Nuclear respiratory factor 1 (Homo sapiens) (Q16656 whole entry, looked up): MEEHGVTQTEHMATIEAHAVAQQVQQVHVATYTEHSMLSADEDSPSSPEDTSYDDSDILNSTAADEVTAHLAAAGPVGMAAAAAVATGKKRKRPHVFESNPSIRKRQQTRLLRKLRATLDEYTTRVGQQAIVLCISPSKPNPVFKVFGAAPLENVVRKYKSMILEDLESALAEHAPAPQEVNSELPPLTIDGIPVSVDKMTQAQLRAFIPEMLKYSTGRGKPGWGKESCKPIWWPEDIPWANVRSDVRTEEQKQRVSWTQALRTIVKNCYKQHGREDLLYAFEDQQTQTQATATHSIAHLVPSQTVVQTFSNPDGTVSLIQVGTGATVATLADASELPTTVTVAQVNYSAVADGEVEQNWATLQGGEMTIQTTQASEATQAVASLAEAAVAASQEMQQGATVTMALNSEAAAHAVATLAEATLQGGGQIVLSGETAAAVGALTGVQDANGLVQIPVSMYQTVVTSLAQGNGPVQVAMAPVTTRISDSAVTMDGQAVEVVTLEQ
Method in brief: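 Endogenous NRF1-driven reporter transcription measured in transiently transfected human HepG2 liver cells. Readout: reporter mRNA by RT-PCR and capillary electrophoresis with fluorescence detection, 24 h post-dosing. Gain or loss of signal fitted relative to DMSO baseline.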

[11] = ATG_NFI_CIS: Attagene CIS-FACTORIAL HepG2 Assay for human Nuclear Factor I (NFI) (AID 2282989); settings: HepG2 cis-regulatory reporter, NFI response element transcription; actives raise or lower the signal
Method in brief: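 Transfected HepG2 liver cells, exposed 24 h, supplied total RNA for oligo(dT) reverse transcription and reporter-specific PCR. Labelled, HpaI-cut fragments were sized by capillary electrophoresis; DMSO set the baseline for bidirectional fitting.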

[12] = molecular target: Myc proto-oncogene protein (Homo sapiens) (UniProt P01106); assay: ATG_Myc_CIS: Attagene CIS-FACTORIAL HepG2 Assay for human Myelocytomatosis (Myc) Proto-Oncogene Transcription Factor (AID 2282990); settings: HepG2, Attagene cis-reporter transcription factor activity; actives raise or lower the signal
Chain of Myc proto-oncogene protein (Homo sapiens) (P01106 whole entry, looked up): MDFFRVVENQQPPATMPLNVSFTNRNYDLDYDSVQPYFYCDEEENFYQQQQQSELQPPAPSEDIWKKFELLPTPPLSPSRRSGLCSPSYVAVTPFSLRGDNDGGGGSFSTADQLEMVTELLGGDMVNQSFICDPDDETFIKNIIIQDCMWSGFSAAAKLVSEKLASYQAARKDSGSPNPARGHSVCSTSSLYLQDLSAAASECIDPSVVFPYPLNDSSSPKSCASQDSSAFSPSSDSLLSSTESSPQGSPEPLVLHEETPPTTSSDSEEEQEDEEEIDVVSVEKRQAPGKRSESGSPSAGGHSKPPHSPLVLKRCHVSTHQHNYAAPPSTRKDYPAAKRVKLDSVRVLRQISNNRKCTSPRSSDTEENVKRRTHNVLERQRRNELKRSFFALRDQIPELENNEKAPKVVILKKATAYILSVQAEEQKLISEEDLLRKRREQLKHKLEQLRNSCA
Method in brief: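 Transiently transfected HepG2 cells bearing cis-promoter reporter units for endogenous transcription factors; 24 h exposure. Reporter mRNA measured by RT-PCR, 6-FAM primer extension, HpaI cut and capillary electrophoresis; bidirectional fit relative to DMSO.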

[13] = ATG_NF_kB_CIS: Attagene CIS-FACTORIAL HepG2 Assay for human Nuclear Factor Kappa B (NF-kB) (AID 2282991); settings: HepG2 Attagene cis-factorial NF-kB reporter mRNA; actives raise or lower the signal
Method in brief: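 Read-out: reporter transcript levels quantified by RT-PCR plus capillary electrophoresis of 6-FAM-labelled, HpaI-cut fragments. Transfected HepG2 cells, 24 h compound exposure, endogenous NF-kB-driven cis element; gain or loss scored versus DMSO.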

[14] = ATG_NRF2_ARE_CIS: Attagene CIS-FACTORIAL HepG2 Assay for human Nuclear Factor Erythroid 2 Related Factor 2 (NFR2) response to Antioxidant Response Elements (ARE) (AID 2282992); settings: HepG2 Attagene ARE/NRF2 reporter, transcription factor activity; actives raise or lower the signal
Method in brief: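 HepG2 cells transiently transfected with multiplexed cis-element reporter constructs, 24 h after chemical dosing; reporter mRNA quantified by RT-PCR, fluorescent primer extension, HpaI digestion and capillary electrophoresis. Bidirectional fit relative to DMSO.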

[15] = molecular target: Cellular tumor antigen p53 (Homo sapiens) (UniProt P04637); assay: ATG_p53_CIS: Attagene CIS-FACTORIAL HepG2 Assay for human p53 Transcription Factor (AID 2282994); settings: HepG2 p53 cis-element reporter, Attagene mRNA; actives raise or lower the signal
Chain of Cellular tumor antigen p53 (Homo sapiens) (P04637 whole entry, looked up): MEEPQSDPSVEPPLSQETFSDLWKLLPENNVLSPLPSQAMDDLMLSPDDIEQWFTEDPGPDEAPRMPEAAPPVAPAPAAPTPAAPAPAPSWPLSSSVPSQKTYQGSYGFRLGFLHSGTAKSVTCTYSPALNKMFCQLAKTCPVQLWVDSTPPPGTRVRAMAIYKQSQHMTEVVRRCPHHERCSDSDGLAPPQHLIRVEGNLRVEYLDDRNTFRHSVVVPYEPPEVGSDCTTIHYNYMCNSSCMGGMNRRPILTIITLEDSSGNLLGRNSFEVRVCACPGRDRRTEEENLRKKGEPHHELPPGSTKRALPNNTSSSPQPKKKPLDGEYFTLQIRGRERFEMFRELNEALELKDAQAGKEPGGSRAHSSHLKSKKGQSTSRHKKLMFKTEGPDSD
Method in brief: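 HepG2 cells transiently transfected with cis-regulated multiple reporter transcription units, dosed 24 h. Reporter mRNA measured by RT-PCR, 6-FAM primer extension, HpaI digestion and capillary electrophoresis; bidirectional fit relative to DMSO.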

[16] = BSK_3C_TissueFactor: BioMAP Diversity Plus: 3C Assay for Tissue Factor Biomarker Activity (AID 2282997); settings: BioMAP 3C HUVEC, tissue factor biomarker readout; actives raise or lower the signal
Method in brief: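 Endothelial monolayers (human umbilical vein, primary) are dosed, incubated 24 h, and assayed for Tissue Factor by ELISA; DMSO serves as negative control for bidirectional fitting.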

[17] = BSK_3C_uPAR: BioMAP Diversity Plus: 3C Assay for Urokinase-type plasminogen activator receptor (uPAR) Biomarker Activity (AID 2282998); settings: BioMAP 3C HUVEC, uPAR biomarker ELISA; actives raise or lower the signal
Method in brief: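 In this endothelial cell-based assay, human umbilical vein primary cells were treated with chemicals and harvested at 24 h. uPAR was quantified using ELISA, with gains or losses fitted relative to DMSO controls.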

[18] = BSK_3C_VCAM1: BioMAP Diversity Plus: 3C Assay for Vascular cell adhesion molecule 1 (VCAM1) Biomarker Activity (AID 2282999); settings: BioMAP 3C HUVEC, VCAM1 ELISA, cytokine-stimulated; actives raise or lower the signal
Method in brief: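 Human umbilical vein endothelial cells (3C system), biomarker read by ELISA 24 h after dosing; bidirectional fit against DMSO baseline. Cytotoxicity tracked by SRB total-protein staining in parallel cultures at biomarker time.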

[19] = molecular target: Hepatocyte nuclear factor 4-alpha (Homo sapiens) (UniProt P41235); assay: ATG_HNF4a_TRANS: Attagene TRANS-FACTORIAL HepG2 Assay for human Hepatocyte Nuclear Factor 4 alpha (HNF4a) (AID 2282982; active = hit-call score of the fitted dose curve at least 0.9, where 1 is the maximum); settings: HepG2 HNF4a transactivation reporter, mRNA readout
Method in brief: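 Gain-of-signal mRNA induction, relative to DMSO vehicle, was read after 24 h compound treatment of HepG2 cells bearing transfected GAL4-UAS reporters. Detection used RT-PCR, 6-FAM primer extension and capillary electrophoresis.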

Measured: AC50

ClC(Cl)=C(c1ccc(Cl)cc1)c1ccc(Cl)cc1
inactive: [1] | [2] | [3] | [4] | [5] | [6] | [7] | [8] | [9] | [10] | [12] | [13] | [15]
active: [10] 61.1 µM and 100 µM | [11] 100 µM and 114 µM and 152 µM | [12] 169 µM and 129 µM | [14] 50.7 µM [middle of 4 runs] | [16] 29.4 µM | [17] 33.4 µM | [18] 31.3 µM

Clc1ccc(C(c2ccccc2Cl)C(Cl)(Cl)Cl)cc1 (stereo not given)
inactive: [1] | [2] | [4] | [5] | [6] | [7] | [8] | [9] | [10] | [11] | [12] | [13] | [14] | [15]
active: [10] 120 µM | [11] 107 µM and 70.5 µM | [12] 111 µM | [14] 41.4 µM and 39.6 µM and 21.3 µM | [16] 20.9 µM | [17] 21.3 µM | [18] 21 µM

Oc1c(Cl)c(Cl)c(Cl)c(Cl)c1Cl
inactive: [2] | [3] | [4] | [5] | [19] | [6] | [7] | [8] | [9] | [10] | [11] | [12] | [13] | [15] | [16]
active: [10] 12.5 µM and 25.7 µM | [11] 27.4 µM and 51 µM | [12] 50 µM and 91.9 µM | [13] 9.11 µM | [14] 13.7 µM and 12.5 µM and 2.62 µM | [15] 51 µM | [16] 26.9 µM | [17] 13.5 µM and 10.7 µM | [18] 10.2 µM and 32.3 µM
